Sampled rows, rich in hits. Any-hit rate of the full collection: about 1.2%.
NPR1 activator = GC-A (human) enzyme activation; P16066; HEK293 GC-A cells, cGMP TR-FRET, EC30 ANP; 0% at EC30 ANP, 100% saturating ANP; activation, % at 10 µM; 0.14% of 370,000 active; AID 1671463; in the data active = activation above about 40%
NPR2 activator = GC-B (human) receptor activation | HEK293-GC-B cells, CNP EC30, cGMP TR-FRET; 0% at EC30 CNP, 100% saturating CNP | 0.11% of 370,000 active | P20594 | AID 1920062 | activation, % at 10 µM;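 active = activation at 10 µM reaching about 35% in either raw or pattern-adjusted values, limit read from the data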
PLCg1 inh = inhibitors of human phospholipase C gamma1. P19174. inhibition, % at 12.2 µM. 0.84% of 370,000 active. purified PLC-gamma1, fluorogenic substrate, fluorescence. AID 720700
PLC-beta3 inh = blocks human PLC-beta3 enzyme activity; 0.18% of 370,000 active; Q01970; AID 720704; Purified PLC-beta3, fluorogenic substrate, fluorescence; inhibition, % at 12.2 µM; in the data active = inhibition above about 11%
Target sequence (Q01970 whole entry, looked up): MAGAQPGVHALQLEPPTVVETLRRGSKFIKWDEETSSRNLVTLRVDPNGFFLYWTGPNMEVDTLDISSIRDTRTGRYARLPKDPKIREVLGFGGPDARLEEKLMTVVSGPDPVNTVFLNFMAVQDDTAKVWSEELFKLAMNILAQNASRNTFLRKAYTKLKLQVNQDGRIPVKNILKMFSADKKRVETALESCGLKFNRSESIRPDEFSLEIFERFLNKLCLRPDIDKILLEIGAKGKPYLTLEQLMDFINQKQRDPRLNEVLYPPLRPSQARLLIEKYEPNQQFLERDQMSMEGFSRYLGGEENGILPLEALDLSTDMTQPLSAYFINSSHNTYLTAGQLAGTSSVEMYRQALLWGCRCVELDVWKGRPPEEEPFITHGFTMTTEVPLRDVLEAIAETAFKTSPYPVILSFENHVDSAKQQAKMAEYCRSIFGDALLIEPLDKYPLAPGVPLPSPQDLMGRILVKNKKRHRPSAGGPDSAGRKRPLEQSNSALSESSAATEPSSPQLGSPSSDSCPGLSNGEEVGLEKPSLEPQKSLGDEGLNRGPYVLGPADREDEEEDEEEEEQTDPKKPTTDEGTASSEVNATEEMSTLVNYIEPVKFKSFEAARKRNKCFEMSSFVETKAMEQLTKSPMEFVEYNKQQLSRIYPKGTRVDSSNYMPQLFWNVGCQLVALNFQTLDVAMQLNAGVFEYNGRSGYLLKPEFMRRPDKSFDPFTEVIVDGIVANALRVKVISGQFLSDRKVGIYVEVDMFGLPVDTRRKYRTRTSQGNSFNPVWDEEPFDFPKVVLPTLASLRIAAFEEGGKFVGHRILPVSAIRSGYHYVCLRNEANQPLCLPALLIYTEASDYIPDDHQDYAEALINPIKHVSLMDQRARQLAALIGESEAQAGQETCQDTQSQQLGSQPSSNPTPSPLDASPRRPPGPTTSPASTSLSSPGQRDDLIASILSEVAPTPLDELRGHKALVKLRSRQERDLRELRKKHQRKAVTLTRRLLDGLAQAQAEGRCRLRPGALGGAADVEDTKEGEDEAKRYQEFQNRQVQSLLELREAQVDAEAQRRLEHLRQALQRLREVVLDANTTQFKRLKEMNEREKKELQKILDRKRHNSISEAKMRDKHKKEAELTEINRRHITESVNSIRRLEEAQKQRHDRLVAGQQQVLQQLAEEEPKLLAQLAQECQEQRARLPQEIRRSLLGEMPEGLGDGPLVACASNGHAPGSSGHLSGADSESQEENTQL
PLCg1 ctr = counter-screen for PLC-beta3 inhibitors: inhibitors of human PLC-gamma1 | shares compounds with PLCg1 inh | purified PLC-gamma1, fluorogenic substrate, fluorescence | 3.1% of 3,300 active | inhibition, % at 12.3 µM
PLCb3 confirm = human PLC-beta3 inhibition, confirmation; shares compounds with PLCg1 inh; purified PLC-beta3, fluorogenic substrate fluorescence; inhibition, % at 12.3 µM; 1% of 3,300 active; AID 743261; in the data active = inhibition above about 11%
Each line names hits and unclear results; the compound was inactive in the other large screens (follow-up assays come after a bar, where shown). Rule as the data show it, unless noted: active = inhibition above about 9.5%; inactive = the rest.

COc1ccc(/C=C2\SC(=S)N(CCC(=O)NC3CCCC3)C2=O)cc1OC	none
Cc1cccc(CN2CCSc3sccc3C2=O)c1	PLCg1 inh 13 | PLCg1 ctr inactive | PLCb3 confirm inactive
CCOc1ccc(C(=O)Nc2ccc3c(c2)OCCO3)cc1[N+](=O)[O-]	PLCg1 inh 10 | PLCg1 ctr inactive | PLCb3 confirm inactive
Cc1cccc(NC(=O)Cn2c(O)c(N=NC(=O)c3ccccc3O)c3ccccc32)c1	PLCg1 inh 11 | PLCg1 ctr inactive | PLCb3 confirm inactive
Cc1ccc(/C=N/N2CCN(Cc3ccc(C)cc3)CC2)cc1	none
C[C@]12c3[nH]c4ccccc4c3CCN1C(=O)C(CC(=O)NCCN1CCOCC1)C[C@@H]2C(=O)N1CCOCC1 (stereo partly drawn)	none
O=C(CN1C(=O)CCC1=O)Nc1nc(-c2cccs2)cs1	none
Cc1ccc2c(c1)NC(=O)C(CC(=O)NCCCN1CCCCC1)O2 (stereo not drawn)	none
O=C(Nc1ccc(Cl)c(Cl)c1)Nc1ccc(Br)cc1F	PLC-beta3 inh 11.9 | PLCg1 ctr inactive | PLCb3 confirm inactive
Cc1ccc(-c2nc3cnccn3c2Nc2ccc3c(c2)OCO3)o1	none
COc1c2c(cc3oc(=O)c4c5ccc(O)cc5oc4c13)OC(C)(C)CC2	none
CC(=O)Oc1ccc(/C=N/NS(=O)(=O)c2ccccc2)cc1	PLC-beta3 inh 11 | PLCg1 ctr inactive | PLCb3 confirm inactive
Cc1ccc(OCC(O)CNC2CCCC2)c(C)c1 (stereo not drawn)	none
C[n+]1ccc(/C=N/Nc2nc(Cl)c(C#N)c(Cl)c2Cl)cc1	none
CC(C)C[C@H](NC(=O)c1nc[nH]c1C(=O)NCC(=O)OCc1ccccc1)C(=O)OCc1ccccc1	none
O=C(NC1CCCCC1)c1ccc(-c2ccccc2F)o1	none
CC1=CCn2c(=O)c3ccccc3c(=O)n2C1	PLCg1 inh 10.7 | PLCg1 ctr inactive | PLCb3 confirm inactive
CC(Oc1ccc(Cl)cc1Cl)C(=O)Nc1ccc(O)cc1 (stereo not drawn)	PLCg1 inh 16 | PLCg1 ctr inactive | PLCb3 confirm inactive
CC(C)CN1CN2Cc3ccccc3C2CS1(=O)=O (stereo not drawn)	none
COc1ccc(/C=N/NS(=O)(=O)c2ccccc2)cc1OC(=O)c1ccc(C)cc1	none
C=CCn1c(C(CCCC)CC(O)COCC(C)C)n[nH]c1=S (stereo not drawn)	none
S=C(NCCCc1cnc[nH]1)NCCCN(Cc1ccc(Cl)cc1)c1ccc(Br)cn1	PLCg1 inh 11 | PLCg1 ctr inactive | PLCb3 confirm inactive
O=C(CSCc1ccc(F)cc1)Nc1ccc(N2CCOCC2)cc1N1CCOCC1	none
CCOC(=O)C1CCN(CC(O)COc2ccc(C(C)(C)CC)cc2)CC1 (stereo not drawn)	PLCg1 inh 12 | PLCg1 ctr inactive | PLCb3 confirm inactive
N#Cc1ccccc1S(=O)(=O)N1CCN(CC(O)CN2CCOCC2)CC1 (stereo not drawn)	PLCg1 inh 9.7 | PLCg1 ctr inactive | PLCb3 confirm inactive
Cc1cccc(N(C(=O)c2ccco2)C(C(=O)NC2CCCC2)c2cccnc2)c1C (stereo not drawn)	none
CC1CCCCN1C(=O)c1ccccc1OC1CCN(S(C)(=O)=O)CC1 (stereo not drawn)	PLCg1 inh 9.5 | PLCg1 ctr inactive | PLCb3 confirm inactive
Cc1cc2c(sc3ccccc32)c(C)n1	none
COc1ccc(CC(=O)NCC2CCCN(Cc3cc(OC)cc(OC)c3)C2)cc1 (stereo not drawn)	PLCg1 inh 13 | PLCg1 ctr inactive | PLCb3 confirm inactive
COc1ccc(C(=O)COC(=O)[C@H](C)Nc2ccc(C(F)(F)F)cc2[N+](=O)[O-])cc1	PLCg1 inh 11 | PLCg1 ctr inactive | PLCb3 confirm inactive
N#Cc1ccc(C(=O)OCC(=O)Nc2ccc(S(N)(=O)=O)cc2)cc1	none
CC(C)(C)OC(=O)N1CCN(C(=O)c2[nH]cnc2C(=O)Nc2cccc(Cl)c2)CC1	PLCg1 inh 9.7 | PLCg1 ctr inactive | PLCb3 confirm inactive
Cc1cccc(C)c1Nc1ncnc2ccccc12	PLCg1 inh 9.7 | PLCg1 ctr inactive | PLCb3 confirm inactive
